Source: PubChem BioAssay (EPA / NIEHS)
Where “and” joins values, the source holds several entries; their conditions need not be identical. Equal entries are not always repeated. Results filed as inconclusive are left out. A structure can be active in one record and inactive in another. Calls of active or inactive are those of the source. The calls were made as follows: active = hit-call score of the fitted dose curve at least 0.9, where 1 is the maximum; inconclusive = response in the unintended direction; inactive = score below 0.9.

How the values were obtained:
[1] = ATG_M_06_XSP2: Attagene TRANS-FACTORIAL Multi-Species (XSP2) HepG2 Assay for M06 Transcription Factor (Internal Marker) (AID 2283811);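 also: hits are increases in signal above the DMSO baseline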
Outline: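 HepG2 cells transiently transfected with GAL4-UAS multiple reporter units, medium containing 3 nM 6-alpha-fluorotestosterone and 1.5 nM norgestrel; reporter mRNA measured 24 hours post-dosing by RT-PCR and capillary electrophoresis. Internal background marker, gain of signal vs DMSO.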

[2] = test system: turtle Estrogen Receptor (ERa), gene 101933533; assay: ATG_trERa_XSP2: Attagene TRANS-FACTORIAL Multi-Species (XSP2) HepG2 Assay for turtle Estrogen Receptor (ERa) (AID 2283812);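 also: human HepG2 liver cells transiently expressing turtle ERa-Gal4 chimeric receptor; actives raise reporter signal above DMSO so AC50 reflects agonist activity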
Outline: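 HepG2 cells transiently transfected with GAL4-UAS reporter units expressing turtle ERa-Gal4 chimera. Reporter mRNA measured after 24 h dosing by RT-PCR, fluorescent labelling and capillary electrophoresis; gain of signal fitted versus DMSO.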

[3] = biological target: Estrogen receptor beta (Homo sapiens) (UniProt Q92731); assay: ATG_hERb_XSP2: Attagene TRANS-FACTORIAL Multi-Species (XSP2) HepG2 Assay for human Estrogen Receptor (ERb) (AID 2283813);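 also: actives raise reporter mRNA above DMSO so AC50 reflects agonist induction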
Outline: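 HepG2 cells transiently transfected with GAL4-UAS reporter units and chimeric human ERb-Gal4, 24 h exposure. Reporter mRNA quantified by RT-PCR with FAM labelling, HpaI digestion and capillary electrophoresis; gain of signal versus DMSO.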

[4] = biological target: GAL4 Transcription Factor (Internal Marker), GAL4 (gene 855828) (UniProt P04386); assay: ATG_GAL4_XSP2: Attagene TRANS-FACTORIAL Multi-Species (XSP2) HepG2 Assay for GAL4 Transcription Factor (Internal Marker) (AID 2283814);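 also: GAL4 reporter mRNA background control in MRTU transfected cells not a receptor target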
Outline: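 HepG2 cells transiently transfected with GAL4-UAS reporter units, stimulated with 3 nM 6-alpha-fluorotestosterone plus 1.5 nM norgestrel, dosed 24 h. Reporter mRNA by RT-PCR/capillary electrophoresis; gain-of-signal fit versus DMSO, background control.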

[5] = biological target: zebrafish Estrogen Receptor (ER1), esr1 (gene 259252) (UniProt P57717); assay: ATG_zfER1_XSP2: Attagene TRANS-FACTORIAL Multi-Species (XSP2) HepG2 Assay for zebrafish Estrogen Receptor (ER1) (AID 2283816)
Outline: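 HepG2 cells transiently transfected with a GAL4-UAS reporter and a chimeric zebrafish ER1-Gal4 construct, dosed 24 h. Reporter mRNA quantified by RT-PCR, labelling, HpaI digestion and capillary electrophoresis, relative to DMSO.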

[6] = biological target: chicken Estrogen Receptor (ERa), ESR1 (gene 396099) (UniProt P06212); assay: ATG_chERa_XSP2: Attagene TRANS-FACTORIAL Multi-Species (XSP2) HepG2 Assay for chicken Estrogen Receptor (ERa) (AID 2283817);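 also: actives raise reporter signal above DMSO so AC50 reflects ER activation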
Outline: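 Transiently transfected HepG2 cells expressing chimeric chicken ERa-GAL4 reporter units, dosed 24 h with 3 nM 6-alpha-fluorotestosterone and 1.5 nM norgestrel present. Reporter mRNA measured by RT-PCR and capillary electrophoresis; gain-of-signal fitted relative to DMSO.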

[7] = test system: frog Estrogen Receptor (ER), gene 398734; assay: ATG_frER1_XSP2: Attagene TRANS-FACTORIAL Multi-Species (XSP2) HepG2 Assay for frog Estrogen Receptor (ER) (AID 2283821);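 also: hits raise reporter mRNA above DMSO baseline so potency means agonist or activator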
Outline: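 HepG2 cells transiently transfected with GAL4-UAS reporter units expressing a chimeric frog ER-Gal4 protein; 24 h exposure. Reporter mRNA quantified by RT-PCR, fluorescent labelling and capillary electrophoresis; gain of signal fitted against DMSO baseline.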

[8] = test system: zebrafish Estrogen Receptor (ER2b), gene 317733; assay: ATG_zfER2b_XSP2: Attagene TRANS-FACTORIAL Multi-Species (XSP2) HepG2 Assay for zebrafish Estrogen Receptor (ER2b) (AID 2283823);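 also: fitted upward as reporter gain over DMSO so potency reflects activation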
Outline: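 Cells used were HepG2, transiently transfected with chimeric nuclear receptor-Gal4 reporter units. After 24 h of chemical treatment, reporter transcripts were amplified by RT-PCR, labelled and sized by capillary electrophoresis, with induction analysed relative to DMSO.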

[9] = test system: frog Estrogen Receptor (ER2), gene 100174814; assay: ATG_frER2_XSP2: Attagene TRANS-FACTORIAL Multi-Species (XSP2) HepG2 Assay for frog Estrogen Receptor (ER2) (AID 2283828)
Outline: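 HepG2 cells transiently transfected with multiplexed GAL4-UAS reporter units expressing chimeric frog ER2–Gal4 protein; reporter mRNA measured 24 h after chemical dosing by RT-PCR, fluorescent labeling and capillary electrophoresis. Gain-of-signal fitted relative to DMSO baseline.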

[10] = biological target: Peroxisome proliferator-activated receptor gamma (Homo sapiens) (UniProt P37231); assay: ATG_hPPARg_XSP2: Attagene TRANS-FACTORIAL Multi-Species (XSP2) HepG2 Assay for human Peroxisome Proliferator-activated Receptor gamma (PPARg) (AID 2283829);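 also: actives raise reporter mRNA above DMSO so AC50 reflects PPARg activation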
Outline: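 After transfecting HepG2 with GAL4-UAS reporter constructs, cells are dosed for 24 h; total RNA is reverse-transcribed, PCR-amplified, FAM-labeled, HpaI-digested and resolved by capillary electrophoresis. Activity is measured as mRNA induction relative to DMSO.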

[11] = biological target: mouse Peroxisome Proliferator-activated Receptor gamma (PPARg), Pparg (gene 19016) (UniProt P37238); assay: ATG_mPPARg_XSP2: Attagene TRANS-FACTORIAL Multi-Species (XSP2) HepG2 Assay for mouse Peroxisome Proliferator-activated Receptor gamma (PPARg) (AID 2283830);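 also: hits are gains in reporter mRNA above DMSO so AC50 marks activation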
Outline: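 HepG2 cells transiently transfected with GAL4-UAS reporter units for chimeric NR-Gal4 proteins including mouse PPARg, exposed 24 h; medium contained 3 nM 6-alpha-fluorotestosterone and 1.5 nM norgestrel. Reporter mRNA quantified by RT-PCR, HpaI digestion and capillary electrophoresis, vs DMSO.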

[12] = ATG_XTT_Cytotoxicity_XSP1: Cytotoxicity Assessment in the Attagene TRANS-FACTORIAL Multi-Species (XSP1) HepG2 Assay (AID 2283810)
Outline: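 XTT viability readout taken at 24 hours post-dosing in HepG2 liver cells co-treated with 3 nM 6-alpha-fluorotestosterone. Signal loss relative to DMSO controls reflects cytotoxicity.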

[13] = biological target: Estrogen receptor (Homo sapiens) (UniProt P03372); assay: ATG_hERa_XSP2: Attagene TRANS-FACTORIAL Multi-Species (XSP2) HepG2 Assay for human Estrogen Receptor (ERa) (AID 2283827)
Outline: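 HepG2 cells transiently transfected with multiplexed GAL4-UAS reporters driven by chimeric receptor-Gal4 proteins, dosed 24 h with 3 nM 6-alpha-fluorotestosterone and 1.5 nM norgestrel present. Reporter mRNA by RT-PCR and capillary electrophoresis; gain-of-signal fit versus DMSO.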

[14] = biological target: Nuclear receptor subfamily 1 group I member 2 (Mus musculus) (UniProt O54915); assay: ATG_mPXR_XSP2: Attagene TRANS-FACTORIAL Multi-Species (XSP1) HepG2 Assay for mouse Pregnane X Receptor (PXR) (AID 2283831)
Outline: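 Reporter transcripts were quantified by RT-PCR, FAM primer extension, HpaI digestion and capillary electrophoresis after 24 h of chemical exposure in transiently transfected HepG2 cells carrying chimeric receptor-GAL4 constructs; DMSO served as baseline.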

[15] = ATG_M_32_XSP2: Attagene TRANS-FACTORIAL Multi-Species (XSP2) HepG2 Assay for M19 Transcription Factor (Internal Marker) (AID 2283826)
Outline: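 Transfected HepG2 (multiplexed GAL4-UAS reporters), 24 h chemical exposure, 3 nM 6-alpha-fluorotestosterone + 1.5 nM norgestrel added. RNA → oligo(dT) RT → PCR → 6-FAM primer extension → HpaI cut → CE. Fitted upward vs DMSO.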

[16] = test system: chicken Androgen Receptor (AR), gene 422165; assay: ATG_chAR_XSP2: Attagene TRANS-FACTORIAL Multi-Species (XSP2) HepG2 Assay for chicken Androgen Receptor (AR) (AID 2283819);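 also: hits raise reporter mRNA above DMSO so potency is for activation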
Outline: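 HepG2 cells transiently transfected with chicken AR–GAL4 chimeric reporter constructs, stimulated with 3 nM 6-alpha-fluorotestosterone plus 1.5 nM norgestrel, dosed 24 h. Reporter mRNA quantified by RT-PCR and capillary electrophoresis; gain of signal fitted versus DMSO.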

[17] = ATG_M_19_XSP2: Attagene TRANS-FACTORIAL Multi-Species (XSP2) HepG2 Assay for M32 Transcription Factor (Internal Marker) (AID 2283822)
Outline: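 Internal background marker in a multi-species nuclear receptor TRANS panel: transfected HepG2 cells exposed 24 h, with 3 nM 6-alpha-fluorotestosterone and 1.5 nM norgestrel present. Readout is RT-PCR of reporter transcripts resolved by capillary electrophoresis, gain-of-signal versus DMSO.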

Measured: AC50

Sequence of Estrogen receptor beta (Homo sapiens) (Q92731 whole entry, looked up, the tested form may be a part): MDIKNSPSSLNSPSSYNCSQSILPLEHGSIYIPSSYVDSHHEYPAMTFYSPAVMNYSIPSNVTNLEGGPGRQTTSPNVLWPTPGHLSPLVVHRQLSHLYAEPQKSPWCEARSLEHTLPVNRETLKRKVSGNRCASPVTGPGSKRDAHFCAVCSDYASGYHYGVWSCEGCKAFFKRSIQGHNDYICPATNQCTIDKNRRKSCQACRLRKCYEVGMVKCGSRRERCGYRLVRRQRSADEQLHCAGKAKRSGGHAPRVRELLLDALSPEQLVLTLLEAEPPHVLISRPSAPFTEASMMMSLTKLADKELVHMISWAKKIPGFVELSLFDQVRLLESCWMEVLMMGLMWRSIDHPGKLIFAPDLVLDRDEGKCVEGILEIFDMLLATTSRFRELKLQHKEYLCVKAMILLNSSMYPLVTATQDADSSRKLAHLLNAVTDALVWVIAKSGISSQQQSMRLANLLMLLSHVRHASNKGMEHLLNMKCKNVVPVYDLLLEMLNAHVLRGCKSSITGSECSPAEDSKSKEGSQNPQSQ
Sequence of GAL4 Transcription Factor (Internal Marker), GAL4 (gene 855828) (P04386 whole entry, looked up, the tested form may be a part): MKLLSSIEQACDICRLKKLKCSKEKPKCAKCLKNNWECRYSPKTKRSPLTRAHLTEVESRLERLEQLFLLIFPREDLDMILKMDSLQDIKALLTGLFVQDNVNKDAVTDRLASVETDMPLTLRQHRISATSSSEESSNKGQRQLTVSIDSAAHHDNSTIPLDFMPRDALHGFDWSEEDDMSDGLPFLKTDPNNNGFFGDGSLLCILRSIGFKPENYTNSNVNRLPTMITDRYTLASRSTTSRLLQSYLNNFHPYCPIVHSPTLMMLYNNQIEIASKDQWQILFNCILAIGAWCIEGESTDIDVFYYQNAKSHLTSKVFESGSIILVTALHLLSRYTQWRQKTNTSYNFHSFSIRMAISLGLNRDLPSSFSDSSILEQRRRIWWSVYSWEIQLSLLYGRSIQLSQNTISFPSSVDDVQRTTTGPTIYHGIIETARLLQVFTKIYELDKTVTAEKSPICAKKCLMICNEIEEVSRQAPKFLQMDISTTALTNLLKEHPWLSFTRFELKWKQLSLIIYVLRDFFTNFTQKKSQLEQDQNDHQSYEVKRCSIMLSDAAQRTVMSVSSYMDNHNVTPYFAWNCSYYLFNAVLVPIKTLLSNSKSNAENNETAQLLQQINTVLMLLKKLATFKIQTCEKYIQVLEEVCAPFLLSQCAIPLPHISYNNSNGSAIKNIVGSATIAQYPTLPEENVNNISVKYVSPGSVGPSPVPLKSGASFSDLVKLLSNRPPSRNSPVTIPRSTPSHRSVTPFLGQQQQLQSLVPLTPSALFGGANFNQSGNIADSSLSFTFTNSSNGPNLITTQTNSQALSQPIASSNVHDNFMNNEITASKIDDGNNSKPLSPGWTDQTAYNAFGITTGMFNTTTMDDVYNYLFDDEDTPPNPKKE
Sequence of chicken Estrogen Receptor (ERa), ESR1 (gene 396099) (P06212 whole entry, looked up, the tested form may be a part): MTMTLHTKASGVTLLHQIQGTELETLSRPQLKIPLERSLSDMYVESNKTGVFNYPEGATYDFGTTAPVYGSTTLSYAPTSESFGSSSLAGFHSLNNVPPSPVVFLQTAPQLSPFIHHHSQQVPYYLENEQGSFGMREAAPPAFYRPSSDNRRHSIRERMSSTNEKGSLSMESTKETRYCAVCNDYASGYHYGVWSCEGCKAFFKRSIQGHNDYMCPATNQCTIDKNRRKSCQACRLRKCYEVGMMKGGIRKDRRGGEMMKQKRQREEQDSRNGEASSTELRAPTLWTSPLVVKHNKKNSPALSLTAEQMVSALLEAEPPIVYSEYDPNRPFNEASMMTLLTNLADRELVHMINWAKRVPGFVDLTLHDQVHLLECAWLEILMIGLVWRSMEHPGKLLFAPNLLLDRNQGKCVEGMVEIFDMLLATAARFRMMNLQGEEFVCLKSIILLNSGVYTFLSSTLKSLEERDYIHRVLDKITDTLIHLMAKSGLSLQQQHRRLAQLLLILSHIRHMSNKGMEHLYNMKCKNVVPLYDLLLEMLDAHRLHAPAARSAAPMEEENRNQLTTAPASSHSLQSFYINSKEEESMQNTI
Sequence of zebrafish Estrogen Receptor (ER1), esr1 (gene 259252) (P57717 whole entry, looked up, the tested form may be a part): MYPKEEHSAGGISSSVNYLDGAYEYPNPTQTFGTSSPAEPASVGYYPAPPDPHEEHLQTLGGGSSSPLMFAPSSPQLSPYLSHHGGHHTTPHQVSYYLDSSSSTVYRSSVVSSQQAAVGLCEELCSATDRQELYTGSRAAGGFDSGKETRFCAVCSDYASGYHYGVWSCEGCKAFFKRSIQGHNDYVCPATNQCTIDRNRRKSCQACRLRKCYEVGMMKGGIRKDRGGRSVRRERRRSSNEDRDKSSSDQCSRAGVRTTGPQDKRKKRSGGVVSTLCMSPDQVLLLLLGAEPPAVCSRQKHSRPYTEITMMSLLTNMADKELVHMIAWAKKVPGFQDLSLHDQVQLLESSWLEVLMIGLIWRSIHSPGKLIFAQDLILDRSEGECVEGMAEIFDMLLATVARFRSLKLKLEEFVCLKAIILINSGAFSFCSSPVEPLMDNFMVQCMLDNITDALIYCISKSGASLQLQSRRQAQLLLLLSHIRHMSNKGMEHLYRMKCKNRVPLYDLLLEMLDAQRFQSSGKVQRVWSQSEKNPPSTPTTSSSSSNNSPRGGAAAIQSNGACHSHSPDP
Sequence of Nuclear receptor subfamily 1 group I member 2 (Mus musculus) (O54915 whole entry, looked up, the tested form may be a part): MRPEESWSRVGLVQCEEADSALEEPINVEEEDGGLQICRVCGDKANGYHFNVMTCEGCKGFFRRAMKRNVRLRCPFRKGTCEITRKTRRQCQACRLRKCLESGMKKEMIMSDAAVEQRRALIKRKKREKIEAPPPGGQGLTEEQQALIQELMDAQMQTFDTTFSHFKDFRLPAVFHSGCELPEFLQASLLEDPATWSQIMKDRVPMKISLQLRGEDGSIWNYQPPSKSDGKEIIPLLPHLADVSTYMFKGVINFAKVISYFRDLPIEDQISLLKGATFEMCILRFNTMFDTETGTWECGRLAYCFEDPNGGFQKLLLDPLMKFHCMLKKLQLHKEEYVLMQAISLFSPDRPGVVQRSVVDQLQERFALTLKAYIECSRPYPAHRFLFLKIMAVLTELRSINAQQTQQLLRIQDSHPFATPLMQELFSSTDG
Sequence of Peroxisome proliferator-activated receptor gamma (Homo sapiens) (P37231 whole entry, looked up, the tested form may be a part): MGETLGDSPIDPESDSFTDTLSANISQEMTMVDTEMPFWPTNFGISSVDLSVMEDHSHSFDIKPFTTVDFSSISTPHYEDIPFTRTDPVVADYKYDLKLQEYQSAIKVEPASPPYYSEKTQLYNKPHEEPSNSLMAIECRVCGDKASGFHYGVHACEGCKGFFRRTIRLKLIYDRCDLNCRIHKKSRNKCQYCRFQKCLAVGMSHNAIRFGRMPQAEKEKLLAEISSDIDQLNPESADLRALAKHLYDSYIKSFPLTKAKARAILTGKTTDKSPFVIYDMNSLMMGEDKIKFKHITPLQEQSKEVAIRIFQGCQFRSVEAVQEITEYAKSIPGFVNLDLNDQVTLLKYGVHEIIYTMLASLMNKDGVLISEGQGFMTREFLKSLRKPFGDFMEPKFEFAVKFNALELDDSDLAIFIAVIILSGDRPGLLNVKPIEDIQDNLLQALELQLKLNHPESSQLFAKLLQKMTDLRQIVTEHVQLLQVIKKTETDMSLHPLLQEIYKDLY
Sequence of mouse Peroxisome Proliferator-activated Receptor gamma (PPARg), Pparg (gene 19016) (P37238 whole entry, looked up, the tested form may be a part): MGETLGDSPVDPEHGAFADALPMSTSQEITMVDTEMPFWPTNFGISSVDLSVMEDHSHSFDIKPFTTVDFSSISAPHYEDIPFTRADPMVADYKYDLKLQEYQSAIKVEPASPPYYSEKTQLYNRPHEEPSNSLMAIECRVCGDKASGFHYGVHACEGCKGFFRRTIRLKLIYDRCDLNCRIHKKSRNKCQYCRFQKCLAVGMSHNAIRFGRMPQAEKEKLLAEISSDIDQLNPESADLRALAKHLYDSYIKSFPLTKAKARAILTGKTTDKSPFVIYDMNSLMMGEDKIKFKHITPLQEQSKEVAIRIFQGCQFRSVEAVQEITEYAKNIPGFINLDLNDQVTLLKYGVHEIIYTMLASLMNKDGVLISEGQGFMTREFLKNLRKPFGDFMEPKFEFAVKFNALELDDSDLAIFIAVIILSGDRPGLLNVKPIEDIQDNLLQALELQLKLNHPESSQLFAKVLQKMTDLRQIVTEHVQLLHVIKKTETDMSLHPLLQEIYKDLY
Sequence of Estrogen receptor (Homo sapiens) (P03372 whole entry, looked up, the tested form may be a part): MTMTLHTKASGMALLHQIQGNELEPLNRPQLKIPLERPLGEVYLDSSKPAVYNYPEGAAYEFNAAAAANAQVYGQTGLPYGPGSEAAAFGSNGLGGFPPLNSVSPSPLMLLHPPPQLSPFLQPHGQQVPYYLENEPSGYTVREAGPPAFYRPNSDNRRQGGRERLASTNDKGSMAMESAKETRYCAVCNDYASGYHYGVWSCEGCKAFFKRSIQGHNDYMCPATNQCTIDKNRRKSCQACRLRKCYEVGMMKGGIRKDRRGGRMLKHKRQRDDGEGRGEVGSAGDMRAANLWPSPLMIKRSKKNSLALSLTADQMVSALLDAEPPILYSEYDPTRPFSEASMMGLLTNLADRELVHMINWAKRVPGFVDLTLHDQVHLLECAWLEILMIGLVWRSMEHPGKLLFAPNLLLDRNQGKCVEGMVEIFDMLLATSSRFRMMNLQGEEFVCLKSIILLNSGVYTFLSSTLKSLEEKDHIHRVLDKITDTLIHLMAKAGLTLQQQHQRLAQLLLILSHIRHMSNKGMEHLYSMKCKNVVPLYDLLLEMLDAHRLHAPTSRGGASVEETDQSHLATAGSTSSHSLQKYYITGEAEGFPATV

c1ccc2c(c1)-c1cccc3cccc-2c13
active: [6] 27.7 µM | [8] 57.8 µM | [9] 33.4 µM and 25.2 µM | [10] 21.6 µM
inactive: [1] | [2] | [3] | [4] | [5] | [6] | [7] | [8] | [10] | [11]

Clc1ccc(C(c2ccc(Cl)cc2)C(Cl)Cl)cc1
inactive: [1] | [4] | [5] | [10] | [11]
active: [12] 100 µM | [2] 11.6 µM | [6] 2.47 µM | [7] 3.04 µM | [8] 5.29 µM | [13] 9.28 µM | [9] 5.5 µM | [14] 7.95 µM

Clc1ccc(C(c2ccc(Cl)cc2)C(Cl)(Cl)Cl)cc1
active: [5] 100 µM | [7] 37.2 µM | [8] 4.56 µM | [9] 30.9 µM | [11] 100 µM | [14] 4.54 µM
inactive: [12] | [1] | [3] | [15] | [10]

O=[N+]([O-])c1ccc(Oc2ccc(Cl)cc2Cl)cc1
inactive: [1] | [2] | [3] | [5] | [6] | [7] | [9]
active: [8] 67.8 µM and 7.06 µM | [9] 27 µM | [10] 16 µM and 10.8 µM | [11] 16.9 µM and 27.2 µM | [14] 4.29 µM and 2.99 µM

Oc1ccc2ccc3cccc4ccc1c2c34
inactive: [1] | [5] | [16] | [7] | [15]
active: [2] 8.33 µM and 5.18 µM | [3] 1.64 µM and 1.79 µM | [5] 5.13 µM | [6] 9.01 µM and 2.69 µM | [8] 10.6 µM and 7.22 µM | [9] 8.67 µM and 1.64 µM | [11] 23.4 µM and 3.75 µM | [14] 16.5 µM and 11.1 µM

CC(C)(C)C(O)(CCc1ccc(Cl)cc1)Cn1cncn1 (stereo unspecified)
active: [8] 132 µM and 61 µM | [14] 4.58 µM and 5.55 µM
inactive: [1] | [2] | [4] | [5] | [6] | [7] | [17] | [15] | [9] | [10] | [11]
